# Bioassay records as filed in PubChem BioAssay.
# VP16 counter – VP16 counterscreen qHTS for inhibitors of ROR gamma transcriptional activity. 310,000 compounds, 3.5% hits. Potency, µM (doses to about 53.6 µM), inactives show at the highest dose activity, negative = inhibition, hits mostly inhibitors. AID 2546, 2010. Drosophila S2 Gal4-VP16 UAS-luciferase, luminescence, 20 h;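 also: Gal4-VP16 expression switched on by copper sulfate through the metallothionein promoter; potency is read from the fitted curve at half-maximal effect; % is scaled to controls: 0 for no effect and ±100 for the full control effect; nearly all actives have a fitted effect of over 50% in size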
# Six1-Eya2 blk – qHTS Assay for Inhibitors of the Six1/Eya2 Interaction; Homeobox protein SIX1 (Homo sapiens) + Protein phosphatase EYA2 (Homo sapiens), …; AlphaScreen GST-Six1/His-Eya2 binding, biochemical; hits give low values; activity change, % (no concentration beside the values); 360,000 compounds, 0.56% hits; in the data active = activity change below about -65%; inconclusive = mostly about -30% to -63%; also: % is scaled to controls: 0 for no effect and ±100 for the full control effect
#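 Six1/Eya2 binding was read as AlphaScreen signal after compounds were pinned into GST-Six1 plus His-tagged Eya2 (5X stock 250/500 nM) in pH 8.0 Tris/NaCl/TCEP buffer, beads added, then incubated 1 h, 37 C, dark.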
# CtBP-E1A blk – qHTS Assay for Inhibitors of the CtBP/E1A Interaction; AlphaScreen GST-E1A/His-CtBP binding, 1536-well; hits give low values; activity change, % (no concentration beside the values); 340,000 compounds, 0.49% hits; CtBP / adenovirus E1A interaction (AlphaScreen); in the data active = activity change below about -65%; inconclusive = mostly about -30% to -63%; also: % is scaled to controls: 0 for no effect and ±100 for the full control effect
#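 In 5 uL wells, 23 nL compound meets equimolar GST-E1A and His-CtBP (5X stock 125 nM each) for 2 h, 37 °C. Beads (5X, 50 ug/mL) then 1 h, 37 °C, dark.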
# p53 reactivation – qHTS assay for re-activators of p53 using a Luc reporter; Potency, µM (series often up to 92.2 µM), for the others: at the highest dose activity change, positive = activation, hits mostly activators; H1299 p53-A138V BP100-luciferase reporter, luminescence, 24 h; 320,000 compounds, 0.063% hits; AID 504706, 2011; also: potency is read from the fitted curve at half-maximal effect; % of control where 0% means no effect; nearly all actives have a fitted effect of over 45% in size
#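 H1299 (p53-null), stable ts p53-A138V + BP100-Luc; 1000 cells/well, Opti-MEM/10% FBS; cpd 4 pt, 1:5; 24 h, 37 deg C, 5% CO2; detection reagent 10 min RT; luminescence.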
# RORg inh – qHTS for inhibitors of ROR gamma transcriptional activity. Nuclear receptor ROR-gamma (Mus musculus), P51450. Drosophila S2 Gal4-RORgamma UAS-luciferase reporter, 20 h. Potency, µM (series often up to 53.6 µM), inactives show at the highest dose activity change, negative = inhibition, usual class: inhibitors. 310,000 compounds, 5.4% hits; also: potency is read from the fitted curve at half-maximal effect; % is scaled to controls: 0 for no effect and ±100 for the full control effect; nearly all actives have a fitted effect of over 60% in size
# Target sequence (P51450 whole entry, looked up, the tested form may be a part): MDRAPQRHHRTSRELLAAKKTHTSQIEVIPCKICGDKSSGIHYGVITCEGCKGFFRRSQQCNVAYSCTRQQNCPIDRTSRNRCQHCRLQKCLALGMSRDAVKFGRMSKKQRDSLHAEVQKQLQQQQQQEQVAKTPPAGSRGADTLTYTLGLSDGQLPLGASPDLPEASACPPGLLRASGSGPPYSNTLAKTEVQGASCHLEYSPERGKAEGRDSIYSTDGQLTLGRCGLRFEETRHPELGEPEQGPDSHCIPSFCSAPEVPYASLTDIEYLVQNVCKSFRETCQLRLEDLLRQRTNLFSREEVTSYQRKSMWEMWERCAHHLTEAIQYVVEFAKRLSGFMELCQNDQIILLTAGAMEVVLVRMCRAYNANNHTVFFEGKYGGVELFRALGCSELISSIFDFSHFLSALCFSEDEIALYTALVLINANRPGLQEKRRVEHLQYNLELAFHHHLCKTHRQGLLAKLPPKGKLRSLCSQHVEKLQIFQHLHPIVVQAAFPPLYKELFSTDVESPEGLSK
#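 In this cell-based reporter format, copper sulfate (700 uM final) drives Gal4–ROR gamma fusion expression from a metallothionein promoter in Drosophila Schneider cells; compounds preincubated 1 hr, reporter read after 20 hr at ambient temperature.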
# * = called active by the depositor; ? = inconclusive; nt = no result given; ! = repeats disagree; [ ] = remark or other dose. Most compounds without a hit are left out; they make up all but 5.4% or so of the library. Unless noted, calls follow the shape of the dose curve; as a rule, active = well fitted curve in the direction sought with a large enough effect; inconclusive = small, poorly fitted or top-dose-only effect, or another doubt; inactive = no such curve, though single readings can be large; an effect the other way counts as inactive or inconclusive.
SMILES,VP16 counter,Six1-Eya2 blk,CtBP-E1A blk,p53 reactivation,RORg inh
CC[C@@H](CO)NC(=O)[C@@H]1C=C2c3cccc4c3c(cn4C)C[C@H]2N(C)C1,?,-5,-8,-2%,18µM*!
CCn1ccnc1CN1CCCC(C(=O)c2cc(F)ccc2OC)C1 (stereo unspecified),16µM*,5,2,0%,2µM*
COc1ccc(C(=O)NC(=S)N2C[C@H]3C[C@H](C2)c2cccc(=O)n2C3)cc1,13%,2,5,nt,?
CCCCn1c(O)c(/C=N/NC(=O)c2ccncc2)c(=O)[nH]c1=S,3%,-85*,-29,-1%,?
CC(C)(OO)c1ccccc1,?,nt,nt,nt,-79%
CCOC(=O)N(C)C(=O)CSP(=S)(OCC)OCC,7%,nt,nt,nt,-9%
O=C(Nc1ccccc1F)Oc1cccc(OC(=O)Nc2ccccc2F)c1,-5%,-1,nt,?,40%
COC(=O)C1CN(C#N)N(c2ccc(Cl)cc2)C12c1ccccc1-c1ccccc12 (stereo unspecified),0.79µM*,-7,5,-29%,0.56µM*
COc1ccc(OCc2n[nH]c(=S)n2Cc2ccco2)cc1,?,5,-5,5%,5.6µM*
O=C(CNC(=O)c1ccc(Cl)cc1)Nc1ccc(Br)cc1C(=O)c1ccccc1,-3%,-8,-20,-5%,?
CCc1n[nH]c(=S)n1/N=C/c1c(C)nn(-c2ccccc2)c1Cl,?,-10,1,-4%,7.1µM*
COc1ccc(/C=C2\C(=O)NC(=S)N(C)C2=O)cc1C,2%,?,3,0%,-13%
Cc1nonc1OCCNCCNc1ccc([N+](=O)[O-])c2cccnc12,5µM*,-16,-11,-6%,1.8µM*
CCCCC/C=C\C/C=C\C/C=C\C/C=C\CCCC(=O)NCc1ccoc1,-16%,nt,nt,nt,13%
N#Cc1ccc(CN2CCC3(CC2)CCN(C(=O)Oc2ccccc2)CC3)cc1,-1%,nt,nt,nt,-4%
CCn1ccnc1CN1CCCC(C(=O)c2cccc(C(F)(F)F)c2)C1 (stereo unspecified),10µM*,-9,-3,-2%,2µM*
COc1ccc(F)cc1C(=O)C1CCCN(Cc2ccc(O)cc2)C1 (stereo unspecified),-1%,-4,-1,?,?
NC(=O)CF,3%,nt,nt,nt,-4%
C[n+]1c2cc(N)ccc2cc2ccc(N)cc21,7.1µM*,?,?,nt,?
Clc1cccc(Cl)c1,2%,nt,nt,nt,-14%
CCCCn1c(-c2nn(C)cc2Cl)n[nH]c1=S,?,3,1,-1%,13µM*
CC/C=C\C/C=C\C/C=C\C/C=C\C/C=C\CCCC(=O)NC(C)C(=O)O (stereo unspecified),3%,nt,nt,nt,3%
C#CCN1CC(=O)N(COC(=O)[C@@H]2[C@@H](C=C(C)C)C2(C)C)C1=O,1%,nt,nt,nt,9%[10 µM]
ClC(Br)Br,2%,nt,nt,nt,2%
CCCCC/C=C\C/C=C\C/C=C\C/C=C\CCCC(=O)NCCc1ccc(O)c(O)c1,-28%,nt,nt,nt,11µM*!
SMILES,VP16 counter,Six1-Eya2 blk,CtBP-E1A blk,p53 reactivation,RORg inh
CNc1ccc2nc3ccccc3[n+](C)c2c1,-16%,-75*,nt,-18%,-41%
c1ccc(-c2cc3c(nc2-c2ccccc2)CCNC3)cc1,-11%[10 µM],nt,nt,nt,-10%[10 µM]
CCCCC(=O)N/N=C/c1c(O)n(CC)c(=S)[nH]c1=O,?,-78*,0,-1%,11µM*
CN(C)c1ccc(/C=C/[N+](=O)[O-])cc1,13µM*,20,1,-26%,11µM*
CO[C@H]1[C@@H](O)CC(OC2[C@@H](O)CC(OC3[C@@H](O)C[C@H](OC4CC[C@@]5(C)C(CCC6C5CC(O)[C@]5(C)[C@H](C7=CC(=O)OC7)CCC65O)C4)O[C@@H]3C)O[C@@H]2C)O[C@@H]1C (stereo partly specified),-2%,nt,nt,nt,2.5µM*
COc1ccc(C(=O)OCC(=O)Nc2ccc([N+](=O)[O-])cc2OC)c(O)c1,4%,2,4,0%,?
O=C(Nc1nnc(-c2ccco2)o1)c1cccc2ccccc12,-98%,-28,-14,3%,0.032µM*
CCC(=O)N1N=C(c2c(O)n(C)c(=O)n(C)c2=O)CC1c1ccccc1 (stereo unspecified),-10%,3,nt,6%,11µM*
Cc1cccc(-n2c(C)nc3ccccc3c2=O)n1,1%,-3,5,6%,16%
O=C1C=CC(=O)C=C1,1%,-8,-2,9%,11µM*
O=C(N/N=C\c1ccc(COc2ccc([N+](=O)[O-])cc2)o1)c1cccc(Cl)c1,2.5µM*,-20,-9,-6%,1.8µM*
O=C(Cc1c(O)c2ccccc2oc1=O)c1ccc(F)cc1,nt,-1,9,?,nt
Nc1nc2c(s1)CCCCCCCCCC2,6%,-2,-3,-4%,11µM*
CCOC(=O)[C@]1(C#N)[C@@H]2C=CC(C(C)=O)=CN2[C@@H](C(N)=O)[C@@H]1c1ccsc1,20µM*,-11,6,-3%,29%
O=NN(CCO)CCO,-3%,nt,nt,nt,1%
N#CC(C#N)=NNc1ccc(S(N)(=O)=O)cc1,-8%,?,-74*,3%,7%
Cc1cc(NC(=O)CCl)no1,?,0,-3,-13%,2.5µM*
COc1ccc(NC(=O)C(=O)NNC(=O)C(C)Oc2ccc(Cl)cc2Cl)cc1 (stereo unspecified),?,0,-5,-6%,5µM*
Cc1nn(Cc2ccccc2)c2c1C(c1ccco1)C(C#N)=C(N)O2 (stereo unspecified),-17%,-5,0,0%,7.1µM*
CC[N+](=O)[O-],5%,nt,nt,nt,-3%
CN1CC[C@@H]2CN3CCc4cccc(c43)[C@H]2C1,9%,nt,nt,nt,-10%
CCCCC(=O)N/N=C/c1c(O)n(Cc2ccc(F)cc2)c(=O)[nH]c1=O,-11%,-68*,?,1%,-37%
O=C(O)c1ccc(N=Cc2c(O)n(Cc3ccc(F)cc3)c(=O)[nH]c2=O)cc1,2%,10,7,1%,0%
COc1cc([N+](=O)[O-])c2ncccc2c1[N+](=O)[O-],nt,-83*,?,nt,nt
